Test results taken from article PMC5540273 (PLoS ONE, 2017).

Key:
Details in all cases: concentration: 1 μM, replicates: in singlicate; n = 1
CSNK1G1 = test system: CSNK1G1
CSNK1G2 = test system: CSNK1G2
CSNK1G3 = test system: CSNK1G3
CSNK2A1 = test system: CSNK2A1
CSNK2A2 = test system: CSNK2A2
CTK = test system: T1, CTK
T1 construct: gene MATK

DAPK1 = test system: DAPK1
DAPK2 = test system: DAPK2
DAPK3 = test system: DAPK3
DCAMKL1 = test system: T2, DCAMKL1
T2 construct: gene DCLK1

DCAMKL2 = test system: T3, DCAMKL2
T3 construct: gene DCLK2

DCAMKL3 = test system: T4, DCAMKL3
T4 construct: gene DCLK3

DDR1 = test system: DDR1
DDR2 = test system: DDR2
DLK = test system: T5, DLK
T5 construct: gene MAP3K12

DMPK2 = test system: T6, DMPK2
T6 construct: gene CDC42BPG

DMPK = test system: DMPK
DRAK1 = test system: T7, DRAK1
T7 construct: gene STK17A

DRAK2 = test system: T8, DRAK2
T8 construct: gene STK17B

DYRK1A = test system: DYRK1A
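Further: KINOMEscan kinase panel screen.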

Structure (SMILES)	%Inh (CSNK1G1)	%Inh (CSNK1G2)	%Inh (CSNK1G3)	%Inh (CSNK2A1)	%Inh (CSNK2A2)	%Inh (CTK)	%Inh (DAPK1)	%Inh (DAPK2)	%Inh (DAPK3)	%Inh (DCAMKL1)	%Inh (DCAMKL2)	%Inh (DCAMKL3)	%Inh (DDR1)	%Inh (DDR2)	%Inh (DLK)	%Inh (DMPK2)	%Inh (DMPK)	%Inh (DRAK1)	%Inh (DRAK2)	%Inh (DYRK1A)
COc1cccc(CC(=O)N2CCc3cc(-c4cn(C)c5ncnc(N)c45)ccc32)c1 [GSK2608899]	23%	5%	29%	14%	15%	0%	2%	0%	21%	26%	0%	14%	97%	27%	36%	53%	25%	4%	0%	6%
Nc1ncc(-c2cn[nH]c2)c2scc(-c3ccc4c(c3)CCN4C(=O)Cc3ccccc3)c12 [GSK2593067]	6%	24%	27%	11%	0%	12%	0%	0%	22%	0%	5%	0%	98.4%	22%	18%	90.3%	0%	0%	0%	20%
O=C(O)C(F)(F)F.O=c1[nH]ccc2nc(N[C@@H]3CCNC3)nc(Nc3ccc4c(c3)S(=O)(=O)CC4)c12 [GSK2181306]	85%	87%	94.4%	99.2%	99.9%	16%	99.5%	97.8%	99.6%	95.7%	84%	98.4%	0%	5%	72%	45%	97.5%	99.5%	92.1%	35%
CN(c1ccc(NC(=O)Nc2cccc(Cl)c2)cc1)c1ccnc(N)n1.Cl [GW830707]	12%	0%	0%	0%	0%	13%	0%	0%	0%	0%	0%	4%	97.7%	99.3%	0%	0%	4%	0%	17%	0%
CN(C)CCNS(=O)(=O)c1ccc(-c2ccnc3[nH]ccc23)cc1 [GSK977620]	0%	0%	5%	30%	11%	0%	76%	44%	88%	18%	16%	15%	7%	0%	26%	30%	74%	71%	28%	69%
Cc1cccc(Nc2nc(NCCN)ncc2C(N)=O)c1 [GSK1292139]	6%	0%	26%	34%	29%	0%	52%	25%	38%	16%	0%	0%	0%	20%	62%	60%	14%	58%	68%	2%
CN(c1ccc2c(c1)nc(NCc1ccccc1)n2C)c1ccnc(Nc2ccc(CS(C)(=O)=O)cc2)n1.Cl [GW811603]	0%	4%	0%	16%	8%	5%	13%	0%	0%	0%	0%	99.4%	99.5%	100%	14%	0%	9%	0%	0%	5%
COc1cccc(-c2nc(-c3ccccc3)[nH]c2-c2ccncc2)c1 [SB-610250]	0%	0%	22%	0%	0%	0%	0%	0%	19%	14%	22%	14%	78%	49%	16%	68%	0%	0%	0%	22%
Cc1ccc(O)cc1Nc1ccnc2ccc(C(C)(C)C)cc12 [GW856805]	19%	5%	0%	1%	7%	21%	13%	8%	7%	2%	18%	0%	40%	60%	0%	5%	3%	12%	0%	0%
CC(C)(C)c1ccc(C(=O)Nc2cn3cc(-n4ccnc4)ccc3n2)cc1	0%	12%	0%	0%	7%	24%	0%	16%	2%	29%	0%	0%	0%	2%	0%	4%	0%	20%	35%	91.4%
CCn1c(-c2nonc2N)nc2c(-c3ccccc3)ncc(OCCCN)c21.O=C(O)C(F)(F)F.O=C(O)C(F)(F)F [GSK260205]	10%	0%	29%	22%	31%	0%	10%	2%	25%	0%	9%	70%	26%	31%	0%	100%	0%	5%	2%	23%
CNc1nccc(-c2ccc3c(N)n[nH]c3c2)n1 [GSK2206003]	14%	0%	33%	43%	62%	0%	29%	31%	39%	0%	1%	72%	0%	29%	34%	0%	0%	99.2%	83%	98.8%
CC(C)c1nc(-c2ccc(F)c(NS(=O)(=O)c3c(F)cccc3F)c2)c(-c2ccnc(Nc3ccc(N4CCOCC4)nc3)n2)s1 [GSK1804250]	7%	4%	12%	10%	0%	30%	14%	5%	20%	12%	0%	30%	82%	56%	68%	26%	6%	15%	0%	7%
N#Cc1cnc2cc(-c3cnc(CNCCN4CCOCC4)s3)ccc2c1Nc1ccc(Oc2ccccc2)cc1 [GW664114]	19%	0%	25%	0%	5%	26%	26%	0%	2%	19%	0%	0%	21%	11%	91.2%	0%	0%	2%	0%	38%
Cc1ccccc1CC(=O)N1CCc2cc(-c3cn(C)c4ncnc(N)c34)ccc21 [GSK2603346]	12%	5%	17%	30%	15%	14%	0%	0%	0%	0%	0%	0%	56%	13%	4%	74%	0%	0%	0%	17%
N#CC1(c2cccc(C(=O)Nc3cccc(Oc4ccc5nc(NC(=O)C6CC6)sc5n4)c3)c2)CC1	0%	7%	0%	0%	0%	0%	0%	44%	13%	3%	0%	0%	98.6%	99.2%	0%	6%	5%	2%	7%	0%
CN1CCN(Cc2ccc(NC(=O)Nc3ccc(N(C)c4ccnc(Nc5ccc(CS(C)(=O)=O)cc5)n4)cc3)cc2)CC1.Cl [GW827654]	0%	0%	0%	100%	22%	16%	8%	0%	0%	44%	18%	30%	99.4%	100%	64%	57%	0%	10%	21%	0%
O=C(Nc1c(F)cccc1F)c1cc(C(=O)c2ccccc2F)c[nH]1 [GSK1326180]	0%	0%	21%	0%	0%	0%	0%	4%	4%	0%	0%	36%	0%	13%	14%	0%	0%	10%	0%	2%
Cc1cccc(Nc2nc(N[C@H]3CCCC[C@H]3N)ncc2C(N)=O)c1.Cl [GSK986310]	21%	0%	37%	36%	25%	0%	86%	70%	59%	32%	3%	35%	6%	0%	19%	21%	59%	4%	18%	26%
COC(=O)Nc1nc2cc(Oc3ccc(NC(=O)Nc4cccc(SC)c4)cc3)ccc2[nH]1.Cl [GW697999]	6%	0%	1%	0%	0%	0%	0%	43%	1%	21%	6%	29%	100%	98.7%	32%	0%	0%	8%	0%	12%
